# Where “and” joins values, the source holds several entries; their conditions need not be identical. Identical values can stand only once. The whole screen tested about 66,000 compounds, of which about 720 (1.1%) were called active. Cut-off read from the data, not from the text of the source: active = normalised signal below about 0.5; inactive = the rest, inconclusive results apart. Shown is part of a subset that was picked to be rich in actives.
# Target: Chromobox protein homolog 7 (Homo sapiens) (UniProt O95931)
# Sequence (O95931 whole entry, looked up): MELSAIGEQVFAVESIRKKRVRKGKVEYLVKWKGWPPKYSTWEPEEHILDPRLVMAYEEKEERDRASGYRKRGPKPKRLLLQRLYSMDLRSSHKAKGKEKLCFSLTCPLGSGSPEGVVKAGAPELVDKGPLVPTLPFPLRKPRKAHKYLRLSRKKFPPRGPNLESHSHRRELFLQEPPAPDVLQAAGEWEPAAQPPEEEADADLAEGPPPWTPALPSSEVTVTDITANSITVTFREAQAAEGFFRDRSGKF
# Test: CBX7 chromodomain binding inhibitors, primary screen, biochemical, AlphaScreen (AID 1224903)
# Conditions: AlphaScreen His6-CBX7 / biotin-H3K27me3 peptide binding, stronger effect = lower value; z-score: measured here: z-score of CBX7 signal
SMILES,normalised signal (fraction of DMSO),z-score
COc1cccc(C(=O)Nc2ccc3oc(-c4ccccc4)nc3c2)c1,1.16 (inactive),2.43
CC(C)c1ccc(OCC(O)Cn2cnc3ccccc32)cc1 (stereo not drawn),0.284 (active),-13.5
O=C(CCCN1C(=O)CSc2ncccc21)NC1CCN(Cc2ccccc2)CC1,1.02 (inactive),0.27
COc1ccc2c(c1OC)C(=O)N(c1ncn[nH]1)C2,0.25 (active),-16
COc1ccc(CCNC(=O)CSc2nc3ccccc3nc2Cc2ccc(F)cc2)cc1OC,0.48 (active),-8.99
COc1cccc(Nc2nc(-c3ccc(Cl)cc3)cs2)c1,0.908 (inactive) and 0.897 (inactive),-1.58 and -2.88
COc1ccc(Cn2c(=O)c3cccnc3n(Cc3ccc(C)cc3)c2=O)cc1,1.11 (inactive),1.94
CC1CCCCC1NS(=O)(=O)c1ccc2c(c1)CCN2C(=O)C1CCC1 (stereo not drawn),0.937 (inactive),-2.14
COc1ccc(OC)c(Cc2nc3cc(C)c(C)cc3[nH]c2=O)c1,0.964 (inactive),-1.09
COCCN1Cc2cccc(C(=O)NC3CCCC3)c2C1=O,1.06 (inactive),0.062
Cc1nc2cc(C(=O)NCc3ccc(F)cc3)ccc2n1-c1cccc(F)c1,0.995 (inactive),-0.21
O=C(O)c1ccc(Nc2nc(-c3ccccc3)c3cc(Br)ccc3n2)cc1,1.05 (inactive),2.04
COc1cccc(CNc2ccc3c(c2)ncn3C)c1,0.916 (inactive),-1.96
Cc1cc(NC(=O)CSc2nnc(-c3ccc(Cl)s3)o2)no1,1.1 (inactive),1.02
Cc1sc2ncnc(NCC3(c4ccccc4)CCCC3)c2c1C,1.08 (inactive),1.89
Cc1ccc(CNC(=O)c2c(-c3ccccc3)noc2C)cc1,1.03 (inactive),0.952
CC(=O)Nc1ccccc1-c1nc2ccccc2n(C)c1=O,1.23 (inactive),3.65
CCc1ccc(C(=O)CC2(O)C(=O)N(CCc3ccccc3)c3ccc(Br)cc32)cc1 (stereo not drawn),0.626 (inactive),-10.8
Cc1ccc(OCC(=O)Nc2cccc(-c3nc4ncccc4o3)c2)cc1,1.02 (inactive),0.227
CCN(CC)S(=O)(=O)c1ccc(C(=O)Nc2nnc(-c3cc(OC)cc(OC)c3)o2)cc1,0.885 (inactive),-1.93
Cc1ccccc1OCC(O)Cn1c(=N)n(C)c2ccccc21 (stereo not drawn),1.02 (inactive),0.641
COc1ccc(CCNC(=O)CSc2nc3ccccc3[nH]2)cc1OC,1.07 (inactive),0.758
COc1cc(-c2nc(-c3ccccc3)c(-c3ccccc3)[nH]2)ccc1OCC(=O)O,0.774 (inactive),-0.891

SMILES,normalised signal (fraction of DMSO),z-score
Cc1ccc(Cc2cnc(CN(C)C)c(O)c2)cc1,0.477 (active),-6.92
CC(=O)Oc1ccc(C2CC(=O)Nc3cc4c(cc32)OCO4)cc1 (stereo not drawn),0.988 (inactive),-0.494
CC1CCCCN1CCCNC(=O)C1CCC(=O)N1C1CCCC1 (stereo not drawn),1.05 (inactive),1.64
Cc1ccc(OCC(=O)Nc2ccc(S(=O)(=O)Nc3nccs3)cc2)c(Br)c1,1 (inactive),0.0983
COc1ccc(-c2[nH]c(-c3ccc(C)cc3)nc2SCC(=O)Nc2ccc(F)cc2)cc1OC,0.756 (inactive),-11.6
Cc1cccc(C)c1Nc1c(-c2ccsc2)nc2cnccn12,0.944 (inactive),-0.669
CCOc1ccc(-n2ccnc2SCC(=O)Nc2ccc(C)cc2C)cc1,0.963 (inactive),-0.292
CCN(CCCNC(=O)C(C)N1C(=O)COc2ccc(C)cc21)c1ccccc1 (stereo not drawn),0.631 (inactive),-6.67
CCCCN(C)S(=O)(=O)c1ccc(C(=O)Nc2nnc(C)o2)cc1,0.00344 (active),-1.32
CCn1cnc2cc(NCc3ccccn3)ccc21,0.316 (active),-5.49
Cc1c(CNC2CCCCC2C)c(C(=O)O)c(C)n1Cc1ccccc1 (stereo not drawn),1.01 (inactive),0.18
Cc1ccn2c(NC3CCCCC3)c(-c3cccs3)nc2c1,0.819 (inactive),-1.46
COc1ccc(CCNC(=O)CCc2c(C)nc3c(c(C)nn3-c3ccc(C)cc3)c2C)cc1OC,1.07 (inactive),1.56
O=C(NC1CC1)c1ccc2c(c1)NC(=O)c1ccccc1N2,0.861 (inactive),-2.13
Cc1cc(C)nc(N=C(N)N2CCC(Cc3ccccc3)CC2)n1,0.97 (inactive),-0.61
CCOC(=O)c1cnc2cc(Cl)c(OC)cc2c1Nc1ccc(C(F)(F)F)cc1,0.983 (inactive),-0.244
Cc1ccc2oc(-c3cc(NC(=O)c4cccc(F)c4)ccc3Cl)nc2c1,0.889 (inactive),-0.255
O=C(CN1C(=O)COc2ccccc21)NCCN1CCc2ccccc2C1,1.06 (inactive),1.85
Cc1cccc(CCNC(=O)CN2CCN(Cc3ccc(F)cc3Cl)C2=O)c1,1.02 (inactive),0.228
N#Cc1nc(COc2ccc(Cl)cc2)oc1N1CCCC1,0.728 (inactive),-11.9
CCCNC(=O)c1ccc2c(c1)N(Cc1ccccc1)C(=O)c1ccccc1S2(=O)=O,1.14 (inactive),2.25
Cc1ccc2c(c1)C(c1ccc(F)cc1)N(C(=O)c1ccc(C)c(C)c1)CC(=O)N2 (stereo not drawn),0.316 (active),-6.53
CCOc1ccc2nc(NC(=O)c3ccc(OC)cc3)sc2c1,1.05 (inactive),1.46

SMILES,normalised signal (fraction of DMSO),z-score
CN(CCCNC(=O)c1cc(-c2ccncc2)nc2ccccc12)C1CCCCC1,1.17 (inactive),1.9
COc1ccc2[nH]c(C)c(CCNS(=O)(=O)c3ccc(Cl)c(OC)c3)c2c1,0.845 (inactive),-0.316
Cc1ccc2c(c1)N(C(C)C(=O)NCc1ccc(F)cc1Cl)C(=O)CO2 (stereo not drawn),0.512 (inactive),-8.83
COc1ccc(N2CC(C(=O)Nc3ccc(C(C)C)cc3)CC2=O)cc1 (stereo not drawn),1.06 (inactive),0.0758
Cc1ccc(NC(=O)Cn2cnc3sc(C(=O)Nc4ccc(F)cc4)c(C)c3c2=O)cc1Cl,1.09 (inactive),2.71
COc1ccc(OC)c(-c2nnc(SCC(=O)Nc3cc(C)on3)o2)c1,0.264 (active),-15.1
Cc1ccc(-c2nnc(Nc3ccc(C(=O)N(C)C)cc3)c3ccccc23)cc1S(N)(=O)=O,1.08 (inactive),2.41
CCOC(=O)c1cccc(NC(=O)Cn2nc(Cc3ccncc3)c3ccccc3c2=O)c1,0.996 (inactive),-0.0743
COc1ccc(OC)c(S(=O)(=O)NCCc2c(C)[nH]c3ccc(C)cc23)c1,0.427 (active),-0.571
CC(=O)N1CCC(N(C(=O)Nc2ccc(Cl)cc2)C2CCCCCC2)CC1,1.02 (inactive),0.287
COc1ccc(S(=O)(=O)NCCc2c(C)[nH]c3ccc(C)cc23)cc1C,0.907 (inactive),-1.43
Cc1ccc(-n2c(Cc3cccn3C)nnc2SCC(=O)Nc2ccc(C)c(Cl)c2)cc1,0.926 (inactive),-1.77
Fc1ccc(-c2cc(C(F)(F)F)nc(NCc3ccc(Cl)cc3)n2)cc1,1.25 (inactive),2.79
CCNc1cc(Nc2ccccc2)c2c3c(onc13)-c1ccccc1C2=O,0.816 (inactive),-3.56
CCCCn1c(C2CC(=O)N(c3ccc(CC)cc3)C2)nc2ccccc21 (stereo not drawn),0.96 (inactive),-0.9
Cc1ccccc1Cn1c(CCNC(=O)C(C)(C)C)nc2ccccc21,1.12 (inactive),1.79
COc1ccc(Cl)cc1C1CC(=O)Nc2cc3c(cc21)OCO3 (stereo not drawn),1.03 (inactive),0.351
O=C(Nc1ccc(C(F)(F)F)cc1)c1n[nH]c(=O)c2ccccc12,1.17 (inactive),1.04
O=C1c2ccccc2-c2onc3c(N4CCCC4)ccc1c23,0.367 (active),-9.89
CN(C)S(=O)(=O)c1ccc(C(=O)Nc2nnc(-c3ccccc3Cl)o2)cc1,0.145 (active),-14.4
COc1ccc(CNc2ccc3c(c2)ncn3C(C)(C)C)c(OC)c1,0.589 (inactive),-11.8
COc1ccc(CNc2nc(-c3ccccc3)cc(C(F)(F)F)n2)cc1,1.28 (inactive),3.06
COc1ccc(CCNC(=O)c2cccc3c2C(=O)N(Cc2cccnc2)C3)cc1OC,1.02 (inactive),0.0167

# — PubChem BioAssay AID1224903 (Bradner/Qi Labs at DFCI, 2016)
